Drawing on PubChem BioAssay (NCI), this text covers growth for 9 compounds.

What all share (assay): NCI-60 one-dose screen, 48 h (100 = growth as untreated, 0 = no growth, -100 = all killed)
For assay [1], the system named is SK-MEL-2 melanoma. Particulars: 10 µM unless noted.
In assay [2] the test system is EKVX NSCLC. The settings on record: 10 µM unless noted.
Assay [3] deals with SN12C renal. Particulars: 10 µM unless noted.
The test system of assay [4] is UO-31 renal. The settings on record: 10 µM unless noted.
The subject of assay [5] is TK-10 renal. Particulars: 10 µM unless noted.
The test system of assay [6] is ACHN renal. Particulars: 10 µM unless noted.
For assay [7], the system named is CAKI-1 renal. Particulars: 10 µM unless noted.
Assay [8] has as its system A498 renal. Particulars: 10 µM unless noted.
Assay [9] concerns CCRF-CEM leukemia. Particulars: 10 µM unless noted.
For assay [10], the system named is MOLT-4 leukemia. The settings on record: 10 µM unless noted.
In assay [11] the test system is SR leukemia. Particulars: 10 µM unless noted.
Assay [12] concerns RPMI-8226 leukemia. The settings on record: 10 µM unless noted.
For assay [13], the system named is OVCAR-8 ovarian. The settings on record: 10 µM unless noted.
In assay [14] the test system is OVCAR-5 ovarian. The settings on record: 10 µM unless noted.
Assay [15] relates to OVCAR-4 ovarian. Particulars: 10 µM.
Assay [16] deals with SK-OV-3 ovarian. Particulars: 10 µM unless noted.
Assay [17] relates to IGROV1 ovarian. Particulars: 10 µM unless noted.
Assay [18] concerns HS 578T breast. Particulars: 10 µM unless noted.
The subject of assay [19] is NCI/ADR-RES ovarian. The settings on record: 10 µM unless noted.
Assay [20] has as its system OVCAR-3 ovarian. Particulars: 10 µM unless noted.

About 83,000 compounds went through this panel and 20% of them were active in at least one assay; those are over-represented in the sample as a whole.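 Results are percent growth after 48 hours of single-concentration exposure. 100 means growth as in untreated cells, lower positive values show inhibition; negative values down to -100 show cell death.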 Values without a mark were called inactive. Activity calls are given as the source filed them. The calls were made as follows: active = growth percent below 10; inactive = the rest.

In the case of `CC(C)OC(=O)Nc1cc(F)ccc1F`, the growth in assay [1] is 112%; in [2], 98.8%; in assay [3], 99.5%; in assay [4], 89.7%; in assay [5], 97.7%; in [6] it was 100%. The growth was 96.5% in [7]; 96.9% in [8]; 103% in assay [9]; 101% in [10]; 96.1% in assay [11]; 103% in assay [12]. Also, the growth in assay [13] was 100%; in assay [14], 93.8%; in assay [15], 106%; in assay [16] it was 101%; in assay [17] it was 93.7%; in assay [18], 110%. The growth in [19] was 102%.

In the case of `CCOc1ccccc1/C=N\Nc1ccc(S(=O)(=O)c2ccc(N/N=C/c3ccccc3OCC)cc2)cc1`, the growth in assay [1] is 103%; in assay [2], 90.7%; in [3] it was 93.5%; in [4], 66.5%; in assay [5] it was 126%; in assay [6], 88.7%. In addition, the growth is 67.2% in assay [7]; 113% in [8]; 94.7% in [9]; 80.8% in assay [10]; 94.8% in [11]; 81.3% in assay [12]. Also, the growth was 93.1% in assay [13]; 95% in [14]; 96.6% in [15]; 87.6% in assay [16]; 76% in assay [17]; -24.9% (active) in assay [18]. The growth in assay [19] is 92.8%.

Regarding `CC(C)C1=NOC(=O)C1=Cc1cn(-c2cccnc2)nc1-c1ccccc1`, the growth in assay [1] was 111%; in assay [2], 100%; in [3], 87.5%; in assay [4] it was 89.7%; in assay [5], 101%; in assay [6], 99.2%. Further, the growth in assay [7] is 78%; in [8], 99.2%; in assay [9], 11.4%; in assay [10], 11.8%; in assay [11] it was -22.5% (active); in assay [12], -16.6% (active). The growth in [13] was 89.9%; in assay [14] it was 100%; in assay [15], 103%; in [16], 104%; in assay [17] it was 102%; in assay [19], 110%.

For `CNc1cc(C(=O)O)nc(NC)n1`, the growth in [1] is 103%; in [2], 97.1%; in assay [3], 95.1%; in assay [4] it was 88.4%; in assay [5] it was 99.2%; in [6], 99.9%. For the same compound, the growth was 98.4% in assay [7]; 79.7% in assay [8]; 100% in [9]; 101% in assay [10]; 107% in [11]; 103% in assay [12]. For the same compound, the growth is 101% in assay [13]; 92.1% in [14]; 97.6% in [15]; 109% in assay [16]; 99.1% in assay [17]; 94.7% in [18]. For the same compound, in [19], the growth was 99.4%.

`CCN=C1C=CC(=C(c2ccc(N(CC)CC)cc2)c2ccc(N(CC)CC)cc2)c2ccccc21`: the growth was -76.3% (active) in assay [1]; -40% (active) in [2]; -34.2% (active) in assay [3]; -65.4% (active) in assay [4]; -51.9% (active) in [5]; -94.9% (active) in [6]. The growth in [7] was -86.3% (active); in [8], -89.3% (active); in [9], 1.05% (active); in assay [10] it was -25.7% (active); in [11], -7.85% (active); in assay [12], -39.8% (active). Besides, the growth in assay [13] is -52.7% (active); in [14], -40.1% (active); in assay [15] it was -18.4% (active); in assay [16], -70.2% (active); in assay [17], -56.7% (active); in assay [18], -20.1% (active). Further, the growth in [19] was -16.3% (active).

For `C=CCCCCCCCCC(=O)OC(C)C`, the growth in [1] is 101%; in [2], 101%; in assay [3] it was 105%; in assay [4], 88.9%; in [5], 101%; in assay [6], 107%. Also, the growth is 107% in assay [7]; 91.4% in assay [8]; 2.8% (active) in assay [9]; 95.2% in [10]; 89% in assay [11]; 99.7% in [12]. The growth is 104% in assay [13]; 99.2% in [14]; 112% in [15]; 102% in [16]; 109% in assay [17]; 105% in assay [20]. Further, in assay [19], the growth was 102%.

For the compound `COc1ccc(C2CC(c3cc(OC)c(OC)c(OC)c3)=NN2C(C)=O)cc1OCC(=O)Nc1nc2ccc(C(F)(F)F)cc2s1` (stereo not given), the growth was 92.3% in assay [1]; 83.4% in [2]; 63% in assay [3]; 39.5% in assay [4]; 57.1% in assay [5]; 40.4% in assay [6]. Besides, the growth was 57.9% in assay [7]; 54.1% in [8]; 72.5% in [9]; 60% in assay [10]; 63.4% in assay [11]; 42% in assay [12]. For the same compound, the growth is 62.3% in assay [13]; 117% in [14]; 69.5% in [15]; 97% in assay [16]; 67.1% in assay [20]; 26.4% in [18]. For the same compound, the growth in [19] is 63%.

As for `COc1cc(NN=C(c2ccc(O)cc2)c2ccc(O)cc2)c([N+](=O)[O-])cc1[N+](=O)[O-]`, the growth in assay [1] is -70.2% (active); in assay [2], 108%; in assay [3], 90.5%; in assay [4], -66.4% (active); in [5], 93.5%; in assay [6], 42.4%. In addition, the growth in assay [7] was 97%; in [8] it was 125%; in assay [9], 103%; in [10] it was 94.6%; in assay [11] it was 50.6%; in assay [12] it was 81.5%. Further, the growth in assay [13] was -31.7% (active); in [14], 24.1%; in assay [15], 88.9%; in assay [16] it was 5.8% (active); in assay [20] it was 60.9%; in assay [18] it was 93.8%. In [19], the growth is 8.39% (active).

In the case of `N/C(=N\c1nc2ccccc2[nH]1)NC(=O)Cc1cccc2ccccc12`, the growth was 65.6% in assay [1]; 75.6% in [2]; 98.8% in assay [3]; 50.3% in [4]; 106% in [5]; 88.9% in assay [6]. Further, the growth in assay [7] was 82.9%; in assay [8], 80.6%; in assay [9], 86%; in assay [10], 30.4%; in [11] it was 115%; in assay [12], 92.9%. Besides, the growth in assay [13] is 27.5%; in [14], 88.6%; in assay [15], 70.6%; in assay [16], 92.5%; in assay [20], 120%; in assay [18], 84.1%. The growth in assay [19] was 79.9%.
